Test results: the supplement of paper PMC7156485
± gives the standard deviation of the averaged measurements.

Tests used:
Conditions in all cases: concentration: 10 µM; 24 h
HCC1569 [1] = assay: cell number relative to DMSO (% of DMSO); higher = more cells (less growth inhibition / toxicity)
Outline: (§1)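 After 24 h at 37 °C with compounds at 10 µM, in triplicate, HCC1569 and TDF cells were fixed with 3.7% formaldehyde. Immunostaining used a rabbit anti-H1.0 antibody and an AlexaFluor 647 secondary, with DAPI, and six fields per well were imaged at ×10. H1.0 nuclear intensity or cell number is presented as percent of the plate control, from the median of replicates, with HCC1569 values smoothed for positional effects.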

TDF [2] = assay: as above
Outline: as §1

TDF [3] = assay: H1.0 immunofluorescence intensity relative to DMSO (% of DMSO); higher = stronger H1.0 induction, active = 120 or more
Outline: as §1

HCC1569 [4] = assay: H1.0 immunofluorescence intensity relative to DMSO (% of DMSO); higher = stronger H1.0 induction, active = 140 or more
Outline: as §1
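Throughout, for H1.0 immunofluorescence intensity relative to DMSO: TDF is a line of transformed human dermal fibroblasts of mesenchymal origin.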
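Throughout, for cell number relative to DMSO: TDF denotes transformed human dermal fibroblasts of mesenchymal origin.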

Cl.NC(CO)C(=O)NNCc1ccc(O)c(O)c1O (stereo not drawn) [Benserazide hydrochloride]
cell number (HCC1569 [1]): 91.1
cell number (TDF [2]): 95.6
H1.0 immunofluorescence intensity (TDF [3]): 98.3 (inactive)
H1.0 immunofluorescence intensity (HCC1569 [4]): 96.3 (inactive)

COc1cc2ncn(-c3cc(OCc4ccccc4S(C)(=O)=O)c(C#N)s3)c2cc1OC [IKK-3 Inhibitor IX]
cell number (HCC1569 [1]): 85.9
cell number (TDF [2]): 109
H1.0 immunofluorescence intensity (TDF [3]): 84.2 (inactive)
H1.0 immunofluorescence intensity (HCC1569 [4]): 127 (inactive)

Cc1c(C)c2c(c(C)c1O)CCC(C)(COc1ccc(CC3SC(=O)NC3=O)cc1)O2 (stereo not drawn) [Troglitazone]
cell number (HCC1569 [1]): 99.8
cell number (TDF [2]): 93.8
H1.0 immunofluorescence intensity (TDF [3]): 101 (inactive)
H1.0 immunofluorescence intensity (HCC1569 [4]): 103 (inactive)

CCCCCC=CCC=CC=CC=CC(SCC(NC(=O)CCC(N)C(=O)O)C(=O)NCC(=O)O)C(O)CCCC(=O)O (stereo not drawn) [Leukotriene C4]
cell number (HCC1569 [1]): 99.8
cell number (TDF [2]): 92.2
H1.0 immunofluorescence intensity (TDF [3]): 90.1 (inactive)
H1.0 immunofluorescence intensity (HCC1569 [4]): 105 (inactive)

CC1c2cccc(O)c2C(O)=C2C(=O)C3(O)C(O)=C(C(N)=O)C(=O)C(N(C)C)C3C(O)C21.Cl (stereo not drawn) [Doxycycline hydrochloride]
cell number (HCC1569 [1]): 96.5
cell number (TDF [2]): 107
H1.0 immunofluorescence intensity (TDF [3]): 96.9 (inactive)
H1.0 immunofluorescence intensity (HCC1569 [4]): 105 (inactive)

CCC(C)C1OC2(CCC1C)CC1CC(CC=C(C)C(OC3CC(OC)C(OC4CC(OC)C(O)C(C)O4)C(C)O3)C(C)C=CC=C3COC4C(O)C(C)=CC(C(=O)O1)C34O)O2 (stereo not drawn) [Ivermectin]
cell number (HCC1569 [1]): 102 ± 2.5
cell number (TDF [2]): 103 ± 8.2
H1.0 immunofluorescence intensity (TDF [3]): 92.8 (inactive)
H1.0 immunofluorescence intensity (HCC1569 [4]): 93.7 (inactive)

CCCCCCCCC=CCCCCCCCC(=O)OCC(CO)OC(C)=O (stereo not drawn) [1-Oleoyl-2-acetyl-glycerol]
cell number (HCC1569 [1]): 98.9
cell number (TDF [2]): 106
H1.0 immunofluorescence intensity (TDF [3]): 89.4 (inactive)
H1.0 immunofluorescence intensity (HCC1569 [4]): 106 (inactive)

O=C1N=c2ccccc2=C1c1[nH]c2ccccc2c1NOCCC(O)CO (stereo not drawn) [Indirubin Derivative E804]
cell number (HCC1569 [1]): 60.8
cell number (TDF [2]): 62.7
H1.0 immunofluorescence intensity (TDF [3]): 102 (inactive)
H1.0 immunofluorescence intensity (HCC1569 [4]): 167 (active)

Cn1nnc2c(C(N)=O)ncn2c1=O [Temozolomide]
cell number (HCC1569 [1]): 105
cell number (TDF [2]): 91.4
H1.0 immunofluorescence intensity (TDF [3]): 105 (inactive)
H1.0 immunofluorescence intensity (HCC1569 [4]): 101 (inactive)

CCC=CCC=CCC=CCC=CCC=CCCCC(=O)O
cell number (HCC1569 [1]): 98
cell number (TDF [2]): 102
H1.0 immunofluorescence intensity (TDF [3]): 90.4 (inactive)
H1.0 immunofluorescence intensity (HCC1569 [4]): 96.4 (inactive)

CC1CC2C3CCC4=CC(=O)C=CC4(C)C3(F)C(O)CC2(C)C1(O)C(=O)CO (stereo not drawn) [Betamethasone]
cell number (HCC1569 [1]): 97.2
cell number (TDF [2]): 106
H1.0 immunofluorescence intensity (TDF [3]): 75.2 (inactive)
H1.0 immunofluorescence intensity (HCC1569 [4]): 99.5 (inactive)

NC1CONC1=O (racemic) [DL-Cycloserine]
cell number (HCC1569 [1]): 101
cell number (TDF [2]): 96.8
H1.0 immunofluorescence intensity (TDF [3]): 92 (inactive)
H1.0 immunofluorescence intensity (HCC1569 [4]): 92.3 (inactive)

CC(C)=CCC[C@@H](C)[C@H]1CC[C@H]2[C@@H]3CC=C4C[C@@H](O)CC[C@]4(C)[C@H]3CC[C@]12C [(3beta)-cholesta-5,24-dien-3-ol]
cell number (HCC1569 [1]): 103
cell number (TDF [2]): 88.8
H1.0 immunofluorescence intensity (TDF [3]): 96 (inactive)
H1.0 immunofluorescence intensity (HCC1569 [4]): 101 (inactive)

CN[C@H](CC(=O)O)C(=O)O [N-Methyl-D-aspartic acid]
cell number (HCC1569 [1]): 104
cell number (TDF [2]): 109
H1.0 immunofluorescence intensity (TDF [3]): 85.2 (inactive)
H1.0 immunofluorescence intensity (HCC1569 [4]): 98.8 (inactive)

O=C(C=Cc1ccc(O)c(O)c1)OC(Cc1ccc(O)c(O)c1)C(=O)O (stereo not drawn) [Rosmarinic acid]
cell number (HCC1569 [1]): 104 ± 2.8
cell number (TDF [2]): 101 ± 6.3
H1.0 immunofluorescence intensity (TDF [3]): 97.7 (inactive)
H1.0 immunofluorescence intensity (HCC1569 [4]): 98.7 (inactive)

CCn1c(=O)c2[nH]c(-c3ccccc3)nc2n(CC)c1=O [1,3-Diethyl-8-phenylxanthine]
cell number (HCC1569 [1]): 98.9
cell number (TDF [2]): 103
H1.0 immunofluorescence intensity (TDF [3]): 90.7 (inactive)
H1.0 immunofluorescence intensity (HCC1569 [4]): 87.1 (inactive)

Cn1cnc2cc3c(Nc4cccc(Br)c4)ncnc3cc21
cell number (HCC1569 [1]): 92.4
cell number (TDF [2]): 114
H1.0 immunofluorescence intensity (TDF [3]): 79.6 (inactive)
H1.0 immunofluorescence intensity (HCC1569 [4]): 117 (inactive)

Cn1ccnc1 [1-Methylimidazole]
cell number (HCC1569 [1]): 103
cell number (TDF [2]): 105
H1.0 immunofluorescence intensity (TDF [3]): 97.4 (inactive)
H1.0 immunofluorescence intensity (HCC1569 [4]): 98.9 (inactive)

CNCCC(Oc1ccc(C(F)(F)F)cc1)c1ccccc1.Cl (stereo not drawn) [S-(+)-Fluoxetine hydrochloride]
cell number (HCC1569 [1]): 91.2
cell number (TDF [2]): 93.3
H1.0 immunofluorescence intensity (TDF [3]): 107 (inactive)
H1.0 immunofluorescence intensity (HCC1569 [4]): 111 (inactive)

CC(=O)O.NC(=NCCCC(N)C(=O)O)NO [NG-Hydroxy-L-arginine acetate]
cell number (HCC1569 [1]): 97.8
cell number (TDF [2]): 107
H1.0 immunofluorescence intensity (TDF [3]): 91.4 (inactive)
H1.0 immunofluorescence intensity (HCC1569 [4]): 89.2 (inactive)

CCN(CCO)CCCC(C)Nc1ccnc2cc(Cl)ccc12.O=S(=O)(O)O (stereo not drawn)
cell number (HCC1569 [1]): 99
cell number (TDF [2]): 91.2
H1.0 immunofluorescence intensity (TDF [3]): 102 (inactive)
H1.0 immunofluorescence intensity (HCC1569 [4]): 95.7 (inactive)

O=[N+]([O-])c1ccc(CSc2ncnc3c2ncn3C2OC(CO)C(O)C2O)cc1 (stereo not drawn) [S-(4-Nitrobenzyl)-6-thioinosine]
cell number (HCC1569 [1]): 99
cell number (TDF [2]): 111
H1.0 immunofluorescence intensity (TDF [3]): 92.2 (inactive)
H1.0 immunofluorescence intensity (HCC1569 [4]): 80.6 (inactive)
